# Measured values published in article PMC7862700, “An all-to-all approach to the identification of sequence-specific readers for epigenetic DNA modifications on cytosine”.
# Experiments:
# Experiment in all cases: DAPPL (digital affinity profiling via proximity ligation, sequencing); 10 mM Tris-HCl pH 7.5, 50 mM NaCl, 1 mM DTT, 4% glycerol, room temperature, 30 min; GST-TFs on glutathione beads, 16-mer random dsDNA library, 0.1% formaldehyde crosslink after washing; high values mean tight binding
# FLI1 = biological target: T1, FLI1 (Homo sapiens, UniProt Q01543 1-452); conditions: protein: recombinant; tags: N-terminal GST; dsDNA, one strand shown
# T1 sequence: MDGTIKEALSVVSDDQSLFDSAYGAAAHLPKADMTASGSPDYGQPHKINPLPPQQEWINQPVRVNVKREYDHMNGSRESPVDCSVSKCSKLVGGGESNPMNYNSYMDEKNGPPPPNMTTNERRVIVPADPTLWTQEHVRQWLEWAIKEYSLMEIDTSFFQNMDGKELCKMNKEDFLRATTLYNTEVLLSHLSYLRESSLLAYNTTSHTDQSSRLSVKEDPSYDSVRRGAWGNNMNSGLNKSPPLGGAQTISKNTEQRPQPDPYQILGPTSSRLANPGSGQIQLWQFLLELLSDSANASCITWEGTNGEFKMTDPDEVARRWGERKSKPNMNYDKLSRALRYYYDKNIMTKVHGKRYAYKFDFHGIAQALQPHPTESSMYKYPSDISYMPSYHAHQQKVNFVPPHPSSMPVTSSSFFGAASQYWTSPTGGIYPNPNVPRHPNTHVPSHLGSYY
# How it was run: (§1)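 A tag-only sample was pooled with DNA-barcoded human transcription factors that had been expressed in yeast as GST fusions and captured on glutathione beads. The pools were incubated for 30 min at room temperature with 200 nmole of a random double-stranded 16-mer DNA library in Tris/NaCl/DTT/glycerol buffer, then washed, crosslinked with 0.1% formaldehyde, proximity-ligated (BsaI/T4 ligase, 1 h, 37 °C), PCR-amplified and sequenced on an Illumina NextSeq500. Binding signal is each hexamer's read frequency for a factor divided by its frequency for the tag-only sample.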
# ELK1 = biological target: T2, ELK1 (Homo sapiens, UniProt P19419 1-428); conditions: protein: recombinant; tags: N-terminal GST; dsDNA, one strand shown
# T2 sequence: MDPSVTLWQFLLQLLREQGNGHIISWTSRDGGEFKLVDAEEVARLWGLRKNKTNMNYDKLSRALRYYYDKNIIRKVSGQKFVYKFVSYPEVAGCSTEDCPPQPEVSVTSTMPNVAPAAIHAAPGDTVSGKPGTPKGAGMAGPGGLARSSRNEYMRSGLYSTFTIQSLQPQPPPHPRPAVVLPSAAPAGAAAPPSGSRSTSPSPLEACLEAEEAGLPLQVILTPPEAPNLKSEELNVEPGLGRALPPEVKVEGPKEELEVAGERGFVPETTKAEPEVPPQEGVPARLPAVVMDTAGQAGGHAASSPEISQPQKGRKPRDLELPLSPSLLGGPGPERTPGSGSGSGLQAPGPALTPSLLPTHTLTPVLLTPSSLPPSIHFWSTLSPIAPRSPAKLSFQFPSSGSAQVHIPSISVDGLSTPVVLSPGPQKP
# How it was run: as §1
# GABPA = biological target: T3, GABPA (Homo sapiens, UniProt Q06546 1-454); conditions: protein: recombinant; tags: N-terminal GST; dsDNA, one strand shown
# T3 sequence: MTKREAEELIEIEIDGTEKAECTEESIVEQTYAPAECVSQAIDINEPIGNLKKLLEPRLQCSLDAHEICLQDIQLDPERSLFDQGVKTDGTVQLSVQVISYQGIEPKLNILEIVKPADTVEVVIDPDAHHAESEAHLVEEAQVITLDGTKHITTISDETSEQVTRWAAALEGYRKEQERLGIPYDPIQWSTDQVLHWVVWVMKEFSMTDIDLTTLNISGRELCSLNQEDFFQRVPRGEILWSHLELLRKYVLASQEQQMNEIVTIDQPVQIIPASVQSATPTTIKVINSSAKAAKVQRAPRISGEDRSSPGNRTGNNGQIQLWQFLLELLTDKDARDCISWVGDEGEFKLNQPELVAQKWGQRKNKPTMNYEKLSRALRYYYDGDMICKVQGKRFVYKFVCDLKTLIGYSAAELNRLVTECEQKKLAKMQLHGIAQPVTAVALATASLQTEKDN
# How it was run: as §1
# ERG = biological target: T4, ERG (Homo sapiens, UniProt P11308 1-479); conditions: protein: recombinant; tags: N-terminal GST; dsDNA, one strand shown
# T4 sequence: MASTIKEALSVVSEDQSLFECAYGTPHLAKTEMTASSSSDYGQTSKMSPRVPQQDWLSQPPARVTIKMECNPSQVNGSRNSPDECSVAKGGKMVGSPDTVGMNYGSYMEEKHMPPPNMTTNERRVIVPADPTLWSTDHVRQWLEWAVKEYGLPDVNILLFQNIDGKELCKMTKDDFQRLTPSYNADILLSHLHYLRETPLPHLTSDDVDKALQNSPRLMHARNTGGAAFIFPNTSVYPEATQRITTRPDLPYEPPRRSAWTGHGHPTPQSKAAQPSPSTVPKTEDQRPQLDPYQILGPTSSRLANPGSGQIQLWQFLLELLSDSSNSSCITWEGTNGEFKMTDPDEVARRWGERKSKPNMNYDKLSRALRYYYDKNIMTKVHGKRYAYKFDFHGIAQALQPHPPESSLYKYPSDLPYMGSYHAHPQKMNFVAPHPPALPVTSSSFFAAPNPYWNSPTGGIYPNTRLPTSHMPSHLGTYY
# How it was run: as §1
# ELF1 = ELF1 (Homo sapiens, UniProt P32519 1-619); conditions: protein: recombinant; tags: N-terminal GST; dsDNA, one strand shown
# ELF1, sequence (P32519 whole entry): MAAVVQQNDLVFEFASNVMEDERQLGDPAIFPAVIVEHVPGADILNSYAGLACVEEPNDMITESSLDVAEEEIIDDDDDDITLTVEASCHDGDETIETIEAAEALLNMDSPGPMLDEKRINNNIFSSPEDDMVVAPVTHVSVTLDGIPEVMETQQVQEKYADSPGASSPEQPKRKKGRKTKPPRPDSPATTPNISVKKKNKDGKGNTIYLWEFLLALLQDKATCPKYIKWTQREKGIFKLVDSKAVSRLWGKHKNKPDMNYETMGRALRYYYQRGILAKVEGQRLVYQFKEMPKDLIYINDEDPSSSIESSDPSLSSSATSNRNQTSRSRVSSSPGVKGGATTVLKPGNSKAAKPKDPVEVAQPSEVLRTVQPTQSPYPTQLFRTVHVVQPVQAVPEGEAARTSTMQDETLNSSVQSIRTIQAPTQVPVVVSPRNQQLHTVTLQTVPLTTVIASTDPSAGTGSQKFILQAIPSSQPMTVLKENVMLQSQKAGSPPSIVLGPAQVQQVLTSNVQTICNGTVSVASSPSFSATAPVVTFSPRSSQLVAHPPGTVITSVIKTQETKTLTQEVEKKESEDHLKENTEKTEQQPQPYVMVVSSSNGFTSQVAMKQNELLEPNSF
# How it was run: as §1
# EHF = biological target: T5, EHF (Homo sapiens, UniProt Q9NZC4 1-300); conditions: protein: recombinant; tags: N-terminal GST; dsDNA, one strand shown
# T5 sequence: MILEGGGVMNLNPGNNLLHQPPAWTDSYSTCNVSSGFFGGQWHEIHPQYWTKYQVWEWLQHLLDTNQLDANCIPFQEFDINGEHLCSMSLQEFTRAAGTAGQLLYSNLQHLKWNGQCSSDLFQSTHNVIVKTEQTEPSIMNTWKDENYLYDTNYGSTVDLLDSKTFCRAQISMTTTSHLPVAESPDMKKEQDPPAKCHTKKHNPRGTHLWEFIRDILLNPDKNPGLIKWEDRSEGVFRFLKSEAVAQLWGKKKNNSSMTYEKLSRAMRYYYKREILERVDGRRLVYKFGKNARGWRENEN
# How it was run: as §1
# SPI1 = SPI1 (Homo sapiens, UniProt P17947 1-270); conditions: protein: recombinant; tags: N-terminal GST; dsDNA, one strand shown
# How it was run: as §1
# SPIB = SPIB (Homo sapiens, UniProt Q01892 1-262); conditions: protein: recombinant; tags: N-terminal GST; dsDNA, one strand shown
# SPIB, sequence (Q01892 whole entry): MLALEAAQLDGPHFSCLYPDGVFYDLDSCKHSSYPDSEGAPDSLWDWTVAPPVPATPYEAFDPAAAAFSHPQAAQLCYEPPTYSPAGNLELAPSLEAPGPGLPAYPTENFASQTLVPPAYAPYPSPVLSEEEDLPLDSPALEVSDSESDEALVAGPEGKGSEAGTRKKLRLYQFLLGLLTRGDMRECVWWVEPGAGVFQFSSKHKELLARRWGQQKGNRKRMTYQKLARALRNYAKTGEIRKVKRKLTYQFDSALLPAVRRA
# How it was run: as §1
# ELK3 = biological target: T6, ELK3 (Homo sapiens, UniProt P41970 1-407); conditions: protein: recombinant; tags: N-terminal GST; dsDNA, one strand shown
# T6 sequence: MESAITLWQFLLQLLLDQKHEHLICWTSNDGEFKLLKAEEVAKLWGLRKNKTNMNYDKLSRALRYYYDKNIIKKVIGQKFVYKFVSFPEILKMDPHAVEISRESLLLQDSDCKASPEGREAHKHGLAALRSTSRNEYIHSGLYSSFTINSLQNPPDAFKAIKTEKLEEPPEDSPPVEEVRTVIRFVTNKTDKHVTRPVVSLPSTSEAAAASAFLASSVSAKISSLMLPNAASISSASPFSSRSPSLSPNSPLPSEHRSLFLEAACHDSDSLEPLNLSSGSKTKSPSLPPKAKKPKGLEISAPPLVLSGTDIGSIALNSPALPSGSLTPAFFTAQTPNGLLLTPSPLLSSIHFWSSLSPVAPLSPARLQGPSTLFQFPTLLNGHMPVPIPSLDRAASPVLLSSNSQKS
# How it was run: as §1
# FEV = biological target: T7, FEV (Homo sapiens, UniProt Q99581 1-238); conditions: protein: recombinant; tags: N-terminal GST; dsDNA, one strand shown
# T7 sequence: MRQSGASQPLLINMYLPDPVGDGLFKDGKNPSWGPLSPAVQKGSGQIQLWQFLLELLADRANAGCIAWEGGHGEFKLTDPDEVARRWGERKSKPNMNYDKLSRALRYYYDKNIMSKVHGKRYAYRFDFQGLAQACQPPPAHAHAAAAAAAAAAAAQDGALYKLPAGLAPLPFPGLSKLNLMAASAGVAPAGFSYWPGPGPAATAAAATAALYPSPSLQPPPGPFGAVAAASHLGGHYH
# How it was run: as §1
# ETV5 = ETV5 (Homo sapiens, UniProt P41161 1-510); conditions: protein: recombinant; tags: N-terminal GST; dsDNA, one strand shown
# ETV5, sequence (P41161 whole entry): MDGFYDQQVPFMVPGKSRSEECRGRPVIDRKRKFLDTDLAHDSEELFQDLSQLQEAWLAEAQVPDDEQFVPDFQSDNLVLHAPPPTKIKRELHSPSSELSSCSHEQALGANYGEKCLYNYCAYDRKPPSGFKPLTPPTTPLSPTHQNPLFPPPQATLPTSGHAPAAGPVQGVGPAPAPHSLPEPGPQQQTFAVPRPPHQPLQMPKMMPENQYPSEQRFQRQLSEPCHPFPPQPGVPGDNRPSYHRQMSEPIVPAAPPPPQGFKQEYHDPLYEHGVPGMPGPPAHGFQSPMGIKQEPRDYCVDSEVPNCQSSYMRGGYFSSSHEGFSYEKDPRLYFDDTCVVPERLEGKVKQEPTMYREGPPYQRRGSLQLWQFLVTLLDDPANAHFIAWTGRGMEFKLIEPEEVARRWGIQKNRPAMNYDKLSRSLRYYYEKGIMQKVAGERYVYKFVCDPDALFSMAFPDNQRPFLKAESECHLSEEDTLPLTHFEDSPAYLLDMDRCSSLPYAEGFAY
# How it was run: as §1
# HSF1 = HSF1 (Homo sapiens, UniProt Q00613 1-529); conditions: protein: recombinant; tags: N-terminal GST; chain copies: 3; dsDNA, one strand shown
# HSF1, sequence (Q00613 whole entry): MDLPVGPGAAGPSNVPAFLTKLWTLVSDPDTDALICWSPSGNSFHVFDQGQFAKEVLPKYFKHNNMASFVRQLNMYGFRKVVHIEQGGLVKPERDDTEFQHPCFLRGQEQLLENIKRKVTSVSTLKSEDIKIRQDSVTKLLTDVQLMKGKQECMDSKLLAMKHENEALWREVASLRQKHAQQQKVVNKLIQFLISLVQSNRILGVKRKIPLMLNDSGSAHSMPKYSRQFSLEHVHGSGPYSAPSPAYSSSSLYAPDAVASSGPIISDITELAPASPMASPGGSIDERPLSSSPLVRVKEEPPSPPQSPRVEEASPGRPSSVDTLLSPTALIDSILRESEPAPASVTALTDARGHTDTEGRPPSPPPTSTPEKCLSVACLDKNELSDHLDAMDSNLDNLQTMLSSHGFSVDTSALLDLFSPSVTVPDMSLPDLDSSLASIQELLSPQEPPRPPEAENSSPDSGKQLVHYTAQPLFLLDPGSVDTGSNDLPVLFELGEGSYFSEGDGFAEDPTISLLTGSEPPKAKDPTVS
# How it was run: as §1
# SPIC = biological target: T8, SPIC (Homo sapiens, UniProt Q8N5J4 1-248); conditions: protein: recombinant; tags: N-terminal GST; dsDNA, one strand shown
# T8 sequence: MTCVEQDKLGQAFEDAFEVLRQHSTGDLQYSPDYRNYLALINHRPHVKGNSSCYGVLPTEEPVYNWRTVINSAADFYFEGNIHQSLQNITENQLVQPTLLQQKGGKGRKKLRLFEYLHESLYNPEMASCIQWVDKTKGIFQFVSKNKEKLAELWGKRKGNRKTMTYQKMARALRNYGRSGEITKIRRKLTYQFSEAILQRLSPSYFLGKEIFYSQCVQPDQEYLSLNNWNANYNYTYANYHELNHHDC
# How it was run: as §1
# ELF4 = ELF4 (Homo sapiens, UniProt Q99607 1-663); conditions: protein: recombinant; tags: N-terminal GST; dsDNA, one strand shown
# ELF4, sequence (Q99607 whole entry): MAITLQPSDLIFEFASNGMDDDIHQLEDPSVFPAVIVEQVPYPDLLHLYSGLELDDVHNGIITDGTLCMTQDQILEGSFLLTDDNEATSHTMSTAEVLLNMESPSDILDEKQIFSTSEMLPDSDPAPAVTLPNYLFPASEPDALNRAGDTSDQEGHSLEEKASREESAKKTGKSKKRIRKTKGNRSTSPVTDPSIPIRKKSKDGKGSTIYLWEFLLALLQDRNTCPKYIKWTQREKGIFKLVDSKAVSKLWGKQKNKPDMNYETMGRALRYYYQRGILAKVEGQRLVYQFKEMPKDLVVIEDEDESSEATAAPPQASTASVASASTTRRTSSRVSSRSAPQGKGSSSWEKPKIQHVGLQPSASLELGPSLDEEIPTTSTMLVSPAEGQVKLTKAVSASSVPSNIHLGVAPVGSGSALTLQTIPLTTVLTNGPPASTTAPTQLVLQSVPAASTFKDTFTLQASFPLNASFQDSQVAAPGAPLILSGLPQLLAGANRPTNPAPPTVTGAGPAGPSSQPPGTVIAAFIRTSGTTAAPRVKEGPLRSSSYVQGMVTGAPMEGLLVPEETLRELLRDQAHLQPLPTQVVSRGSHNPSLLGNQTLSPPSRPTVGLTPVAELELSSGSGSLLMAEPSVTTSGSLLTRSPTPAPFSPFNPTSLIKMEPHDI
# How it was run: as §1
# ELK4 = biological target: T9, ELK4 (Homo sapiens, UniProt P28324-2 1-405); conditions: protein: recombinant; tags: N-terminal GST; dsDNA, one strand shown
# T9 sequence: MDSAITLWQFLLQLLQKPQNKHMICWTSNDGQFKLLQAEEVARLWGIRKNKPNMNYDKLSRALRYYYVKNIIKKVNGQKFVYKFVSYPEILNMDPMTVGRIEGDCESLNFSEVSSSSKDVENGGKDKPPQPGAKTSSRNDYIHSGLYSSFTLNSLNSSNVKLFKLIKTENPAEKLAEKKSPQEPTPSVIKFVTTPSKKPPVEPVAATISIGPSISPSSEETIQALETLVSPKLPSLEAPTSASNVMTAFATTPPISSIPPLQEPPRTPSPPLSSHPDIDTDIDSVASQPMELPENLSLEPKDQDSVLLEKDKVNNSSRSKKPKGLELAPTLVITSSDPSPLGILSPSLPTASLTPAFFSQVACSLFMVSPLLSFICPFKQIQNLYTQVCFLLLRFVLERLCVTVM
# How it was run: as §1
# ETV2 = biological target: T10, ETV2 (Homo sapiens, UniProt O00321 1-342); conditions: protein: recombinant; tags: N-terminal GST; dsDNA, one strand shown
# T10 sequence: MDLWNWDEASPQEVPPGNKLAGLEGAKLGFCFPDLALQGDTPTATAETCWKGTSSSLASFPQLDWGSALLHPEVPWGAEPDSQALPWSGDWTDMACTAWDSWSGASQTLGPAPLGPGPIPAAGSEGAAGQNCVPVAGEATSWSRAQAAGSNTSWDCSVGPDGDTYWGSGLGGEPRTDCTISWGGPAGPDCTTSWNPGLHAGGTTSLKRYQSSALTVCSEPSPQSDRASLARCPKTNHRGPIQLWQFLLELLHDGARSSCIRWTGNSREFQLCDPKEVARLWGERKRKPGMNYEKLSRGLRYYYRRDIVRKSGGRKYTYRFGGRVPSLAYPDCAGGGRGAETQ
# How it was run: as §1
# ELF3 = biological target: T11, ELF3 (Homo sapiens, UniProt P78545 1-371); conditions: protein: recombinant; tags: N-terminal GST; dsDNA, one strand shown
# T11 sequence: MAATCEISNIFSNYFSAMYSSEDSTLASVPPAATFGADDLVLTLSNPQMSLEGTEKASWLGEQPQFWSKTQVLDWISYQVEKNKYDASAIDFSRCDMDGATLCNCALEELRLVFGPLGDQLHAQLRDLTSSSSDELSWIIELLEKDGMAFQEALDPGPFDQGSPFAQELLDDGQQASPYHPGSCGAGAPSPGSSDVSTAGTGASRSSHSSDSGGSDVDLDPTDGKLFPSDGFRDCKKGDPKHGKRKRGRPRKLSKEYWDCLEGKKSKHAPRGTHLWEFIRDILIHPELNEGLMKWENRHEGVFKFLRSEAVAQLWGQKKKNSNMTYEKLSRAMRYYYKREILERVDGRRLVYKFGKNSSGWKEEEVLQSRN
# How it was run: as §1
# CRX = CRX (Homo sapiens, UniProt O43186 1-299); conditions: protein: recombinant; tags: N-terminal GST; dsDNA, one strand shown
# CRX, sequence (O43186 whole entry): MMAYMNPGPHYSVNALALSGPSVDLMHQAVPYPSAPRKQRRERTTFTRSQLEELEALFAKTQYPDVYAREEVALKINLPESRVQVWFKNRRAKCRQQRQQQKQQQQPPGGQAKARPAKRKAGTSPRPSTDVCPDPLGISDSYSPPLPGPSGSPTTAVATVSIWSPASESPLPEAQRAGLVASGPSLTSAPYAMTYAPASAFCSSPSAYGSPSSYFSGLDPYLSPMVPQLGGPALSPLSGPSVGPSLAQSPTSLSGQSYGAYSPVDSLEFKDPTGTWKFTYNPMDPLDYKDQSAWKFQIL
# How it was run: as §1
# ETV1 = ETV1 (Homo sapiens, UniProt P50549 1-477); conditions: protein: recombinant; tags: N-terminal GST; dsDNA, one strand shown
# ETV1, sequence (P50549 whole entry): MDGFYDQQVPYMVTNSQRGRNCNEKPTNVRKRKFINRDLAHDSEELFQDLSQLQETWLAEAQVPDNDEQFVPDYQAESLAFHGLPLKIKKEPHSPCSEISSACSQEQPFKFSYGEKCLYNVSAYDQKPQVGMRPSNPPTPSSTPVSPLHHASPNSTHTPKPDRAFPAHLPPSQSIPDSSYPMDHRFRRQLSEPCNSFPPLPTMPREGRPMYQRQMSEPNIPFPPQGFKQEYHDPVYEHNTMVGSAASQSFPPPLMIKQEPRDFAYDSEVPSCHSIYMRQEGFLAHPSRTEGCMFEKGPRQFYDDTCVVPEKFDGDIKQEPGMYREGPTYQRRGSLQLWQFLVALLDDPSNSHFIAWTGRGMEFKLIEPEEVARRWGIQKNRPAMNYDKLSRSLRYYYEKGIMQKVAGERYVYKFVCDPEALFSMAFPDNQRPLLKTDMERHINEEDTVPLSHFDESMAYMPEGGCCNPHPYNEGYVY
# How it was run: as §1
sequence,measurement,setting,value
ATTTTT,binding signal,FLI1,"1.14 fold enrichment (6-mer frequency, TF over GST control)"
same,binding signal,ELK1,"1.14 fold enrichment (6-mer frequency, TF over GST control)"
same,binding signal,GABPA,"1.13 fold enrichment (6-mer frequency, TF over GST control)"
same,binding signal,ERG,"1.1 fold enrichment (6-mer frequency, TF over GST control)"
same,binding signal,ELF1,"1.14 fold enrichment (6-mer frequency, TF over GST control)"
same,binding signal,EHF,"1.22 fold enrichment (6-mer frequency, TF over GST control)"
same,binding signal,SPI1,"1.18 fold enrichment (6-mer frequency, TF over GST control)"
same,binding signal,SPIB,"1.19 fold enrichment (6-mer frequency, TF over GST control)"
same,binding signal,ELK3,"1.12 fold enrichment (6-mer frequency, TF over GST control)"
same,binding signal,FEV,"1.15 fold enrichment (6-mer frequency, TF over GST control)"
same,binding signal,ETV5,"1.21 fold enrichment (6-mer frequency, TF over GST control)"
same,binding signal,HSF1,"1.31 fold enrichment (6-mer frequency, TF over GST control)"
same,binding signal,SPIC,"1.1 fold enrichment (6-mer frequency, TF over GST control)"
same,binding signal,ELF4,"1.19 fold enrichment (6-mer frequency, TF over GST control)"
same,binding signal,ELK4,"1.31 fold enrichment (6-mer frequency, TF over GST control)"
same,binding signal,ETV2,"1.29 fold enrichment (6-mer frequency, TF over GST control)"
same,binding signal,ELF3,"1.2 fold enrichment (6-mer frequency, TF over GST control)"
same,binding signal,CRX,"1.28 fold enrichment (6-mer frequency, TF over GST control)"
same,binding signal,ETV1,"1.28 fold enrichment (6-mer frequency, TF over GST control)"
